# Screens deposited in PubChem BioAssay by National Center for Advancing Translational Sciences (NCATS).
# Most compounds without a hit are left out; they make up all but 2.4% or so of the library.
# FEN1 inhibitor: inhibitors of human flap endonuclease 1; P39748; Recombinant FEN1 flap cleavage, fluorescence, 15 min; Potency, µM (highest dose often 114 µM), for inactives: at the top dose activity change, negative = inhibition, actives largely listed as inhibitors; 390,000 tested, 0.35% active; AID 588795; note: % is set by controls: 0 for no effect and ±100 for the full control effect; nearly all actives have a fitted effect of over 65% in size
#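 Nuclease activity of 10 nM FEN1 was measured after 15 min of room-temperature exposure to titrated compounds, by adding 50 nM flap substrate and reading plates at 0 and 15 min.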
# Pol kappa inh: inhibitors of human DNA polymerase kappa; purified Pol kappa, fluorescent DNA synthesis assay, 10 min; Potency, µM (top dose mostly 107 µM), for inactives: top-dose activity, negative = inhibition, hits mostly inhibitors; 400,000 tested, 0.53% active; AID 588579; note: % is set by controls: 0 for no effect and ±100 for the full control effect
# Target sequence (Q9UBT6 whole entry, looked up): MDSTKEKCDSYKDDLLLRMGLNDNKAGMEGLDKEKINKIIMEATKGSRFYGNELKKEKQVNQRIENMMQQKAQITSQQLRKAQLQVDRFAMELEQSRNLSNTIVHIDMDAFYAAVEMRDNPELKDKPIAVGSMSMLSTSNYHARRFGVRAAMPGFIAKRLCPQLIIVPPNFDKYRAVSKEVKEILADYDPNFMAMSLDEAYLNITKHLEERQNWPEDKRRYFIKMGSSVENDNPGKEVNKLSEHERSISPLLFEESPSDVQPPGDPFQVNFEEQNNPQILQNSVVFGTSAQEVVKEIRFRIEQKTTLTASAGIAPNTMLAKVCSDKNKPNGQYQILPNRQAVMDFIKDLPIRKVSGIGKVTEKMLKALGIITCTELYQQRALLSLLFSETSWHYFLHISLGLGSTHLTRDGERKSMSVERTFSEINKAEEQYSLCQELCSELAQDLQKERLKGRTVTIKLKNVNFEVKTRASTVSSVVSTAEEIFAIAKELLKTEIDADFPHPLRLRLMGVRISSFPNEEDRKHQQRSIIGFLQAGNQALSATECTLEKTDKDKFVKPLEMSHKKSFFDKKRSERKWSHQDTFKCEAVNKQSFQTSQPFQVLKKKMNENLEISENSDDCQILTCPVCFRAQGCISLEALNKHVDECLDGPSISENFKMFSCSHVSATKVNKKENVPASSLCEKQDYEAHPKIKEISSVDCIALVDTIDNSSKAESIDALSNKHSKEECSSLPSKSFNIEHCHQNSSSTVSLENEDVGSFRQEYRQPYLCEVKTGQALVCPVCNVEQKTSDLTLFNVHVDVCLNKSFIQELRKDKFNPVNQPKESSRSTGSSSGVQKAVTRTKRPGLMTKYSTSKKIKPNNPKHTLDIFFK
#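 Kinetic fluorescence readout at 0 and 10 min followed reaction start with substrate at 50 nM final. Beforehand, enzyme (10 nM Pol kappa) stood 15 min with compound at room temperature; buffer-only wells were negative controls.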
# POLH inh: DNA polymerase eta (human) inhibition; Potency, µM (titrated, usually from 114 µM), inactives show at the highest dose activity change, negative = inhibition, most hits filed as inhibitors; 390,000 tested, 1.2% active; recombinant Pol eta, fluorescent DNA replication assay; note: % is set by controls: 0 for no effect and ±100 for the full control effect
#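 Pol eta (10 nM) was preincubated with compounds for 15 min at room temperature, after which fluorescent replication substrate (50 nM final) was added to start the reaction. Fluorescence was read kinetically at 0 and 10 min.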
# POLB inh: blocks human DNA polymerase beta activity; P06746; Pol beta primer extension/strand displacement, fluorescence kinetic; Potency, µM (series often up to 114 µM), inactives show at the highest dose activity change, negative = inhibition, most hits filed as inhibitors; 340,000 tested, 1.3% active; note: % is set by controls: 0 for no effect and ±100 for the full control effect
#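 Values derive from four-parameter Hill fits of normalized kinetic data: reads at 0 and 10 min following addition of 50 nM substrate to 10 nM Pol beta preincubated 15 min with compound.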
# WRN helicase inh: WRN helicase (human) inhibition. Q14191. AID 651768. 360,000 tested, 0.46% active. Potency, µM (top dose mostly 114 µM), for the others: at the top dose activity change, negative = inhibition, hits mostly inhibitors. WRN helicase unwinding, fluorescent forked duplex, kinetic; note: % is set by controls: 0 for no effect and ±100 for the full control effect; nearly all actives have a fitted effect of over 55% in size
#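 WRN at 20 nM final preincubated with compound 15 min at room temperature; reaction started with 100 nM fluorophore/quencher forked duplex oligonucleotide and 2 mM ATP final. Unwinding followed kinetically by red fluorescence (ex 525, em 598 nm).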
# Pol iota inh: DNA polymerase iota (human) inhibition; 390,000 tested, 1% active; Pol iota fluorescent replication assay, 10 min; Potency, µM (doses to about 115 µM), for the others: at the highest dose activity, negative = inhibition, most hits filed as inhibitors; Q9UNA4; AID 588590
#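 Pol iota at 10 nM preincubated 15 min with compounds at room temperature; reaction started with fluorescent substrate, 50 nM final. Fluorescence read kinetically at 0 and 10 min; buffer-only wells as negative control.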
# * hit, by the source's call; u = inconclusive; x = not tested or not shown; [ ] = dose if it differs, or a comment. Calls come from the whole dose curve; as a rule, active = well fitted curve in the direction sought with a large enough effect; inconclusive = small, poorly fitted or top-dose-only effect, or another doubt; inactive = no such curve, though single readings can be large; an effect the other way counts as inactive or inconclusive. Potency is the fitted concentration of half-maximal effect.
SMILES,FEN1 inhibitor,Pol kappa inh,POLH inh,POLB inh,WRN helicase inh,Pol iota inh
NC(=O)C(CC(=O)O)NC(=O)[C@@H]1CCCCNc2c(I)cc([N+](=O)[O-])cc2C(=O)N[C@@H](CO)C(=O)NCC(=O)N1 (some centres not stated),x,x,x,35µM*,x,x
O=C(/C=C\c1ccco1)Nc1cc([N+](=O)[O-])ccc1F,-1%,-14%,2%,-10%,7%,10%
CCN(C(=O)CSc1nnc(-c2cc(OC)c(OC)c(OC)c2)o1)c1ccccc1,-20%,u,2%,10µM*,x,u
O=C(CSc1ncnc2scc(-c3ccccc3)c12)N1CCN(Cc2ccc3c(c2)OCO3)CC1,0%,-18%,u,16µM*,-10%,u
CCOC(=O)c1cccc(NC(=O)NCCc2c(C)nn(C)c2C)c1,-3%,-7%[60.1 µM],-19%,13%,x,33%
Nc1ccc(N)c(C(=O)O)c1,u,6.3µM*,1.3µM*,0.4µM*,32µM*,2.5µM*
C=CCn1c(=O)[nH]c2cc(C(=O)N3CCN(c4cccc(Cl)c4)CC3)ccc2c1=O,-9%,-25%,u,-68%,-17%,89µM*
CC(=O)c1sc2nc(-c3ccco3)ccc2c1N,u,79µM*,28µM*,13µM*,u,5µM*
O=C(CNC(=O)N1CC(=O)Nc2ccccc21)Nc1cc(Cl)ccc1Cl,40µM*,1%,-7%,39%,1%[11.6 µM],-23%
CN(C)c1ccc(-c2ccc3ncnc(NC4CC4)c3c2)cc1,x,0%[60.1 µM],x,x,x,x
O=C(O)/C=C/c1cccnc1,-3%,-29%,-11%,-24%,3%,10%
COc1cc(Nc2ncc3c(n2)CCN(Cc2cc(F)cc(F)c2)C3)cc(OC)c1,-16%,-6%[60.1 µM],x,3%,x,-10%
CCCn1c(/C=C/c2ccccc2)nc2ccccc21,-1%,-19%[60.1 µM],-15%,-9%,-1%,24%
COc1ccc(-c2noc(-c3ccc(N4CCOCC4)c([N+](=O)[O-])c3)n2)cc1OC,14%,-3%,-13%,2%,x,12%
COc1ccc(NC(=O)CN(c2ccccc2)S(=O)(=O)N(C)C)cc1OC,10%,u,45µM*,40µM*,u,14µM*
O=C1C=CC(=O)N1CCCCCCN1C(=O)C=CC1=O,-16%,-16%,u,0%,20µM*,-37%
COc1ccc(S(=O)(=O)Nc2ccc(S(=O)(=O)Nc3ccc(F)cc3)cc2)cc1C,-11%,-3%,-14%,7%,-12%,u
Cc1ccc(-n2c(SCC(=O)NCc3ccco3)nc3sc(C)c(C)c3c2=O)cc1,0%,-21%,2%,1%,-2%[57.1 µM],-5%
O=C1C[C@@H](c2ccc(O)c(O)c2)Oc2cc(O[C@H]3O[C@@H](CO)[C@H](O)[C@@H](O)[C@@H]3O)cc(O)c21,x,21µM*,x,x,x,x
CCOC(=O)c1c(-n2cnnn2)sc2c1CCCC2,16%,-5%,4%,11%,-1%,7%
O=C(/C=C/c1ccc([N+](=O)[O-])cc1)NCc1ccco1,-7%,-15%,-13%,-17%,-26%[57.1 µM],2%
CC1CCCN(CCCNC(=O)c2cc3c(Cl)nc4ccccc4c3s2)C1 (configuration not stated),50µM*,14%,-15%,2%,49%,-7%
O=[N+]([O-])c1ccc(-c2ccc(/C=N/c3c(-c4ccco4)nc4ccccn34)o2)c(Cl)c1,x,x,x,-12%,x,x
CC(C)=CNNC(=O)c1ccc(O)cc1,-4%,-13%,x,x,x,1%
CCCc1cc(=O)oc2c(CN3CCCC3)c(O)ccc12,-1%,-1%,-5%,20%,7%,14%
CCCCOc1ccc(S(=O)(=O)Nc2cccc(-c3ccc(N4CCOCC4)nn3)c2)cc1,4%,-19%[60.1 µM],-22%,-14%,x,14%
COc1ccc(-c2coc3c(C)c4oc(=O)c(CCC(=O)O)c(C)c4cc23)cc1,-32%,-41%,50µM*,u,u,u
